Reference: PubChem BioAssay
Results filed as inconclusive are left out. Active and inactive are the calls of the source.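 How the source made its calls, unless noted: active means percent response above a set limit, the screen-wide mean plus 3 SD (cut at about 130% in these data); inactive means the rest.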

Key:
[1] = yeast TOR pathway RPL19A-GFP modulators, primary screen, cell-based, S. cerevisiae, multiplex flow cytometry (AID 1862; in the data active means percent of DMSO control GFP below about 86%;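 further: lower values mimic rapamycin by blocking the RPL19A rise seen in DMSO cells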); details: S. cerevisiae RPL19A-GFP strain, flow cytometry fluorescence, 3 h; at 10 µM; stronger effect = lower value
[2] = modulators of MEP2-GFP levels in yeast, primary screen, S. cerevisiae, multiplex flow cytometry (AID 1867;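 active means GFP response, as percent of the DMSO control, above the screen-wide mean plus 3 SD, about 139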;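 further: median GFP channel fluorescence of barcode-gated MEP2-GFP cells measured by flow cytometry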); details: S. cerevisiae MEP2-GFP strain, 3 h, at 10 µM, stronger effect = higher value, 100% means same as DMSO wells
[3] = modulators of CIT2-GFP expression in yeast, primary screen, S. cerevisiae, GFP fusion, multiplex flow cytometry (AID 1870); details: 3 h, at 10 µM, stronger effect = higher value;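 further: barcoded CIT2-GFP strain pooled with four other GFP strains with rapamycin as positive control; median GFP fluorescence per well over plate mean of DMSO wells so 100% = DMSO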
[4] = modulators of LAP4-GFP expression in yeast, primary screen, S. cerevisiae, multiplex flow cytometry (AID 1873;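 active means GFP signal, as percent of the solvent control, above the screen mean plus 3 SD, about 149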); details: 3 h, at 10 µM, stronger effect = higher value
[5] = modulators of AGP1-GFP expression in yeast TOR pathway, primary screen, cell-based, multiplex flow cytometry, S. cerevisiae (AID 1887;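 active means GFP signal above the screen-wide mean plus 3 SD, that is over about 124.5% of the solvent control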;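 further: AGP1-GFP fusion strain of S. cerevisiae within a five-strain barcoded multiplex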); details: 3 h, at 10 µM, stronger effect = higher value
[6] = inhibitors of CD8+ T cell-vesicle binding, pilot screen, LFA-1/ICAM-1 modulator project, MLPCN validation set, flow cytometry (AID 2523;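 active means response below a set limit, under 55% cells CD8-positive and vesicle-bound, and CD8 cells' 90th-percentile brightness under 279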;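 on vesicle binding response: mean PE anti-B7-1 fluorescence of CD8+ cells relative to row control; 100% = QL9-loaded vesicles with DMSO vehicle in the same plate row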); details: 2C mouse CD8+ T cells, at 7 µM, stronger effect = lower value; double positive events: measured here: CD8+/vesicle+ event percentage
[7] = molecular target: Integrin beta-1 (Homo sapiens) + Integrin alpha-4 (Homo sapiens) (UniProt P13612+P05556); assay: inhibition of HUTS-21 binding to VLA-4, pilot screen, VLA-4 allosteric modulator project, U937 cells, HUTS-21 mAb, flow cytometry, validation set (AID 2674;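 active means inhibition above 50%, about 3 SD of the validation set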;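 further: antibody binding induced by the VLA-4 ligand LDV present at three times its Kd; 0% = LDV ligand with antibody and no compound and 100% = antibody without LDV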); details: HUTS-21 LIBS mAb binding, at 6.7 µM, stronger effect = higher value, binding induced by LDV ligand
[8] = superoxide lowering in aged yeast cells, pilot screen, validation compound set (AID 2706;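 active means superoxide response below 65% of plate, a cut near 3 SD across the whole screen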;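 further: yeast exposed to compound for one week at 30 degrees C before staining; 100% = mean of all compound wells on the same plate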); details: S. cerevisiae aging, superoxide DHE fluorescence; at 10 µM; stronger effect = lower value
[9] = molecular target: Beta-adrenergic receptor kinase 1 (Homo sapiens) (UniProt P25098); assay: GRK2 binders displacing RNA aptamer, biochemical, validation, human GRK2, bead flow cytometry (AID 488806;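 active means aptamer binding inhibition above 30%, about 3 SD of noise from non-fluorescent compounds; inactive means inhibition at or below 30%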); details: bead-bound GRK2, FAM-aptamer displacement, at 10 µM, stronger effect = higher value
[10] = molecular target: Beta-2 adrenergic receptor (Homo sapiens) (UniProt P07550); assay: beta2AR agonists driving receptor internalization, pilot screen, cell-based, FAP fluorogen, flow cytometry, validation set (AID 504459;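 active means percent response above 42, roughly 3 SD of non-fluorescent test compounds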;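 further: agonist-driven loss of surface beta2AR via internalization measured by FAP dye flow cytometry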); details: Am2.2-beta2AR cells, FAP surface receptor flow cytometry; at 10 µM; stronger effect = higher value
[11] = molecular target: AP-2 complex subunit beta (Homo sapiens) (UniProt P63010); assay: inhibitors of arrestin peptide binding to AP2, pilot screen, biochemical, validation set, GST-AP2 beads, flow cytometry (AID 504541;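 active means inhibition above 54%, about 3 SD of non-fluorescent compounds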;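 further: AP2 carries R879A mutation and is captured from E. coli lysate; bead-bound FITC arrestin peptide fluorescence measuring arrestin peptide binding to AP2; 0% = DMSO wells and 100% = excess unlabeled arrestin peptide control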); details: FITC arrestin peptide, at 10 µM, stronger effect = higher value, AP2 beta2 appendage fragment, R879A mutant
[12] = yeast V-ATPase proton transport modulators, S. cerevisiae, pHLuorin, HTS validation (AID 504600; in the data active means response above about 15%;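 further: plate controls were DMSO for no effect and reference compound for full effect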); details: S. cerevisiae pHLuorin cytosolic pH, at 10 µM, stronger effect = higher value
[13] = tested on: anti-desmoglein-3 scFv antibody binding to human DSG3; assay: inhibitors of anti-DSG3 scFv binding to DSG3, pilot screen, biochemical, validation compound set, bead-based, flow cytometry (AID 588368;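 active means binding below the plate cutoff, the plate median minus 3 SD, with a reading above zero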;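 further: signal is the median channel fluorescence of bead-bound GFP antibody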); details: Protein G beads, DSG3-Fc, scFv-GFP binding, at 10 µM, stronger effect = lower value
[14] = inhibitors of fungal efflux pumps CDR1, CDR2, MDR1, pilot screen, validation compound set, multiplex, phenotypic (AID 588506;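 active means efflux inhibition above 0.42, the validation set average plus 4 SD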;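 further: Nile Red retained in cells so higher fluorescence means more efflux inhibition; 0 = negative control wells and 1 = enniatin B 25 µM full block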); details: S. cerevisiae pump-expressing triplex, Nile Red efflux flow cytometry; at 10 µM; stronger effect = higher value; the pumps come from Candida albicans
[15] = molecular target: ATP-binding cassette sub-family B member 6 (Homo sapiens) (UniProt Q9NP58); assay: ABCB6 transporter inhibitors, pilot screen, K562-ABCB6 cells, flow cytometry, validation set (AID 588550;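 active means inhibition above the screen-wide mean plus 3 SD, about 51%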;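 further: 0% = DMSO wells and 100% = benzethonium chloride 70 µM positive control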); details: K562-ABCB6 porphyrin accumulation, 1 h, at 10 µM, stronger effect = higher value
[16] = promoters of myeloid differentiation in arrested cells, primary screen, cell-based, GFP/MAC1 double positive, flow cytometry, validation set (AID 588685;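 active means differentiation response of at least 50%, scaled between solvent and reference control, from cells with both markers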;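 further: compound exposure lasts four days before antibody staining and flow analysis; 0% = DMSO wells and 100% = 5 µM fulvestrant positive control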); details: ER-HoxA9 marrow cells, stronger effect = higher value, normalized: vehicle 0, fulvestrant 100

Chain of Beta-2 adrenergic receptor (Homo sapiens) (P07550 whole entry, looked up): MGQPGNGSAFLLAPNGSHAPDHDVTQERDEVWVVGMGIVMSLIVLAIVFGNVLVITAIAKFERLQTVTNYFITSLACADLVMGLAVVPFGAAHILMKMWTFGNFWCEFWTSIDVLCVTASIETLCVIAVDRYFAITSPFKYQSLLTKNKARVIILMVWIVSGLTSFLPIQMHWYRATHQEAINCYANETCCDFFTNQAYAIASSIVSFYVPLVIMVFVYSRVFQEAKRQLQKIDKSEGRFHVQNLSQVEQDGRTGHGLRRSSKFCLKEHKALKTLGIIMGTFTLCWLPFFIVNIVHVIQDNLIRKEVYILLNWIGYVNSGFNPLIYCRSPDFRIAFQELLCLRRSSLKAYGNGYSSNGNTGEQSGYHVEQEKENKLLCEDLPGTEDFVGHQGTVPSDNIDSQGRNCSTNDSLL
Chain of Beta-adrenergic receptor kinase 1 (Homo sapiens) (P25098 whole entry, looked up): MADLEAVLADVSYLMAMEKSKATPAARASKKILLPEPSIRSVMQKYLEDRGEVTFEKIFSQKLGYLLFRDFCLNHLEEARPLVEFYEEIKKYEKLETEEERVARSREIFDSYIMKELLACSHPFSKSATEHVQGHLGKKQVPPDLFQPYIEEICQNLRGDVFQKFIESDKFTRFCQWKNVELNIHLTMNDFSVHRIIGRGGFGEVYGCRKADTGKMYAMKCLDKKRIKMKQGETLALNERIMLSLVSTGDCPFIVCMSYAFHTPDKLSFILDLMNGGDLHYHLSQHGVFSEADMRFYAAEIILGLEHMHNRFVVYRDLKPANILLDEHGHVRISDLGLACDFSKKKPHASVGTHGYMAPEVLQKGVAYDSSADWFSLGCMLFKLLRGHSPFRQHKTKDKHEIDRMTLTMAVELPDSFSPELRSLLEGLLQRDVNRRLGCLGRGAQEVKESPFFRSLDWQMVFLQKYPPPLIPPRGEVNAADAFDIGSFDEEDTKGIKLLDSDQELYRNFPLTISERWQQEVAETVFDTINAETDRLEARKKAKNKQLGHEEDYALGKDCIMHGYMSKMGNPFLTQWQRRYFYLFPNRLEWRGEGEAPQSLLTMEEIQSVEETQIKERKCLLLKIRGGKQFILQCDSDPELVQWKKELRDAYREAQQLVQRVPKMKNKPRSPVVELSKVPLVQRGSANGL
Chain of Integrin beta-1 (Homo sapiens) + Integrin alpha-4 (Homo sapiens) (P05556 whole entry, looked up): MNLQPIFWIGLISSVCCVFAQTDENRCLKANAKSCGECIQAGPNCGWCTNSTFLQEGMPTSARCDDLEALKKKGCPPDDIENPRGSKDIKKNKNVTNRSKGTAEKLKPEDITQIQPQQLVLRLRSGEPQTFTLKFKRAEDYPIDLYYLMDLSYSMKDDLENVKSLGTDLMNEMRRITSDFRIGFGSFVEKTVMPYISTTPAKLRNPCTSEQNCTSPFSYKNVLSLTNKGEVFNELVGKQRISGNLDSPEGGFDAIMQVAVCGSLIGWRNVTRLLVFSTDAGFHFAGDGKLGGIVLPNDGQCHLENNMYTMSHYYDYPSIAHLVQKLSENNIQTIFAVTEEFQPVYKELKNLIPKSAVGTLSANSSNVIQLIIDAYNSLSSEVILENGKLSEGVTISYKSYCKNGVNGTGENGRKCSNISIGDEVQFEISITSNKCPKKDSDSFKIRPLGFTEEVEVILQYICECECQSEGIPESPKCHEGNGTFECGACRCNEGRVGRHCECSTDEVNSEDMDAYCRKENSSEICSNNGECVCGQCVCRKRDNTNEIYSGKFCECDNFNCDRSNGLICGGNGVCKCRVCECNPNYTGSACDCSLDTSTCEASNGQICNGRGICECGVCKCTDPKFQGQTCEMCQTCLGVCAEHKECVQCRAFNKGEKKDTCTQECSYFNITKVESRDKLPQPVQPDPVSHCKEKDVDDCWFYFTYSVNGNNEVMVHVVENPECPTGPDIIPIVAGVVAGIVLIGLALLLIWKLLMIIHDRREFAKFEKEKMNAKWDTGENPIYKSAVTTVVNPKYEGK
Chain of Integrin beta-1 (Homo sapiens) + Integrin alpha-4 (Homo sapiens) (P13612 whole entry, looked up): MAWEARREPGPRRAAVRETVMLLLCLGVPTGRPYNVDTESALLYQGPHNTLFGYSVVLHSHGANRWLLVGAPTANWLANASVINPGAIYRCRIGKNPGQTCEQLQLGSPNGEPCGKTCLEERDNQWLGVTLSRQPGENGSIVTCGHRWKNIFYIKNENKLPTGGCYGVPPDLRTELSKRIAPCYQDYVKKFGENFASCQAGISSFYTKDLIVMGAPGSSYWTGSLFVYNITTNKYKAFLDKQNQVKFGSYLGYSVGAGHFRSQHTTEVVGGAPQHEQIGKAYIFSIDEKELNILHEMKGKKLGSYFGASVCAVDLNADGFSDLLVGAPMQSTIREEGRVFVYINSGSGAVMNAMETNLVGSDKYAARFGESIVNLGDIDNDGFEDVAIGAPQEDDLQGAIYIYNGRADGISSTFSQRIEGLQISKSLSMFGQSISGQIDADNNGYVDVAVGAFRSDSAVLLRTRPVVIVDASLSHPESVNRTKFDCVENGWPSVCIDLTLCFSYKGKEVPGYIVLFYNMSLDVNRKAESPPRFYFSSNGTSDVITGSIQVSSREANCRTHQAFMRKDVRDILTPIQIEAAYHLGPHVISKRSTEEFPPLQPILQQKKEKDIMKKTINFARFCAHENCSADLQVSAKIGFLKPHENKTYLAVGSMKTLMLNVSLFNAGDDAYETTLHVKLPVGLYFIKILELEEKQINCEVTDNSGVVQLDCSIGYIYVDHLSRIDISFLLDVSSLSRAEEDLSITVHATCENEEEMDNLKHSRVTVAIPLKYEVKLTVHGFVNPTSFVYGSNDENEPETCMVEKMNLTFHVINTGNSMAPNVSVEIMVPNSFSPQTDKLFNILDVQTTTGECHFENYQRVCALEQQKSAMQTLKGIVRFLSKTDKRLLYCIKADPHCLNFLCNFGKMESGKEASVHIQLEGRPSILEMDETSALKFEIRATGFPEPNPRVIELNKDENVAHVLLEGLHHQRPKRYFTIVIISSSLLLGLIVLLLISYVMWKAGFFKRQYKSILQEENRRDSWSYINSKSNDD
Chain of AP-2 complex subunit beta (Homo sapiens) (P63010 whole entry, looked up, the tested form may be a part, one chain of several): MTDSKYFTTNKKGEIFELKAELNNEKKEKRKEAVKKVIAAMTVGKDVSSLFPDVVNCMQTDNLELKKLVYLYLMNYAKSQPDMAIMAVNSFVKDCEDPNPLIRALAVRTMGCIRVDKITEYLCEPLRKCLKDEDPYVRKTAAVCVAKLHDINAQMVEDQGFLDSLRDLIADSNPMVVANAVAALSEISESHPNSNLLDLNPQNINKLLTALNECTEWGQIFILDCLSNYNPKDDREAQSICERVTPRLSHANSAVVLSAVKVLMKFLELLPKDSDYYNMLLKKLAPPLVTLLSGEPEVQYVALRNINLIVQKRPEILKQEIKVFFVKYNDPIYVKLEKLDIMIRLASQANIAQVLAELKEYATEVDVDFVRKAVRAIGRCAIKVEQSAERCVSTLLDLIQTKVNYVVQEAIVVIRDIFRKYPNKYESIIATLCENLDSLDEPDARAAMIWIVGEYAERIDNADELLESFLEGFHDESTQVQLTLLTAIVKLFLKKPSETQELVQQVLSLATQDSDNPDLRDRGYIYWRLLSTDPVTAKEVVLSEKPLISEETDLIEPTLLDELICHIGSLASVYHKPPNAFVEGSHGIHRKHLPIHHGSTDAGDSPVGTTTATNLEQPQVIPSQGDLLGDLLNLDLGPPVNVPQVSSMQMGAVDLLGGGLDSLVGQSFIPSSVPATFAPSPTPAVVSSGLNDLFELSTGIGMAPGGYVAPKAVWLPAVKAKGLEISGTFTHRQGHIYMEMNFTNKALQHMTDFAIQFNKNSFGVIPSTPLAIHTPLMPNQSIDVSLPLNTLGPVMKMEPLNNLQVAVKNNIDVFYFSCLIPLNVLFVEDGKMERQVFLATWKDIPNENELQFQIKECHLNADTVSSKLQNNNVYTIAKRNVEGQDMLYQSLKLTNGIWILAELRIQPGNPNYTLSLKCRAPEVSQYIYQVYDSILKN
Chain of ATP-binding cassette sub-family B member 6 (Homo sapiens) (Q9NP58 whole entry, looked up): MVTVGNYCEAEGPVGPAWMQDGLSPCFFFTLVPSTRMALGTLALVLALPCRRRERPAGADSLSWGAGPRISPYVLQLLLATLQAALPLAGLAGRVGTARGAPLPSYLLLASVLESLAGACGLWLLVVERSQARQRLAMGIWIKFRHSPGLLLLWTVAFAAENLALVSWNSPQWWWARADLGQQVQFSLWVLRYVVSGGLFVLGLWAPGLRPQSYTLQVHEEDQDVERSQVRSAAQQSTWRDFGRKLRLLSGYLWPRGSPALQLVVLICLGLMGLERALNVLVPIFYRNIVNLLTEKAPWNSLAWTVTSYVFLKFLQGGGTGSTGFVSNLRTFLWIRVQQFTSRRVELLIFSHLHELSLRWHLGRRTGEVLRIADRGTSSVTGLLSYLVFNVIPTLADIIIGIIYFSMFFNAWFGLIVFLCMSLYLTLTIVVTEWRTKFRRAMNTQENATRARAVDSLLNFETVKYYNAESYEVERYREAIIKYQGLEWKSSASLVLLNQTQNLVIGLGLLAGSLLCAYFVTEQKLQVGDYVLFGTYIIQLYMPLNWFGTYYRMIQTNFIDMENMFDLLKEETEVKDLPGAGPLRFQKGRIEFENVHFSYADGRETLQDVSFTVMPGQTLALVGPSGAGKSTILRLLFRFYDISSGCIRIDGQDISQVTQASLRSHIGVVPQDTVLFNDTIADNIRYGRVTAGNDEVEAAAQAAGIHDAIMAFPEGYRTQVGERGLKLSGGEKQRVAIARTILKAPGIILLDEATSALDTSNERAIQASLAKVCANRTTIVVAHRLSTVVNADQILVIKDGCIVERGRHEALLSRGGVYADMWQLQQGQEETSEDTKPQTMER

COc1ccc(CCN(C)CCCC(C#N)(c2cc(OC)c(OC)c(OC)c2)C(C)C)cc1OC (centres undefined)
57.7%: double positive events [6]
inactive: percent of DMSO control GFP [1] 100% | GFP response vs DMSO [2] 99.3% | percent response of DMSO control [3] 111% | GFP response vs DMSO [4] 82.8% | GFP response, % of DMSO [5] 98.6% | vesicle binding response [6] 239% | inhibition [7] 11% | superoxide response (% of plate) [8] 86% | aptamer binding inhibition [9] 1% | response [10] -12.7% | inhibition [11] -7.98% | response [12] 0.22% | binding (% of control) [13] 99.8% | efflux inhibition (fraction of control) [14] -0.01 | inhibition [15] 9% | differentiation response [16] 3.18%

Cc1ccc(C2CC(=O)C(C=NCCN3CCN(C(=S)Nc4ccccc4)CC3)=C(O)C2)cc1 (centres undefined)
active: efflux inhibition (fraction of control) [14] 0.5
60.8%: double positive events [6]
inactive: percent of DMSO control GFP [1] 103% | GFP response vs DMSO [2] 104% | percent response of DMSO control [3] 91.2% | GFP response vs DMSO [4] 110% | GFP response, % of DMSO [5] 107% | vesicle binding response [6] 417% | inhibition [7] -0.27% | superoxide response (% of plate) [8] 104% | aptamer binding inhibition [9] 5% | response [10] -26.2% | inhibition [11] -7.49% | response [12] -3.06% | binding (% of control) [13] 101% | inhibition [15] 3% | differentiation response [16] -10.9%

COc1ccc(-c2cc(=O)oc3cc(OC(C)C(=O)O)ccc23)cc1 (centres undefined)
63.4%: double positive events [6]
inactive: percent of DMSO control GFP [1] 107% | GFP response vs DMSO [2] 94.7% | percent response of DMSO control [3] 93.8% | GFP response vs DMSO [4] 104% | GFP response, % of DMSO [5] 107% | vesicle binding response [6] 124% | inhibition [7] 11.7% | superoxide response (% of plate) [8] 115% | aptamer binding inhibition [9] 3% | response [10] -24.8% | inhibition [11] 6.04% | response [12] 1.91% | binding (% of control) [13] 108% | efflux inhibition (fraction of control) [14] 0 | inhibition [15] 3% | differentiation response [16] 19.6%

Cc1ccc(S(=O)(=O)N[C@@H](C)C(=O)N2CCC(C(=O)N3CCC[C@H]3C(=O)O)CC2)cc1
71%: double positive events [6]
inactive: percent of DMSO control GFP [1] 95% | GFP response vs DMSO [2] 129% | percent response of DMSO control [3] 103% | GFP response vs DMSO [4] 79.2% | GFP response, % of DMSO [5] 88.4% | vesicle binding response [6] 174% | inhibition [7] 3.55% | superoxide response (% of plate) [8] 92.7% | aptamer binding inhibition [9] 9% | response [10] -2.38% | inhibition [11] -9.12% | response [12] -1.19% | binding (% of control) [13] 100% | efflux inhibition (fraction of control) [14] -0.2 | inhibition [15] 8% | differentiation response [16] 0%

OCCN(Cc1nc(-c2ccc3c(c2)OCO3)no1)Cc1cccs1
65.7%: double positive events [6]
inactive: percent of DMSO control GFP [1] 97.6% | GFP response vs DMSO [2] 102% | percent response of DMSO control [3] 91.3% | GFP response vs DMSO [4] 109% | GFP response, % of DMSO [5] 89.4% | vesicle binding response [6] 118% | inhibition [7] 9.63% | superoxide response (% of plate) [8] 88.2% | aptamer binding inhibition [9] 1% | response [10] 23.6% | inhibition [11] -7.29% | response [12] -1.85% | binding (% of control) [13] 109% | efflux inhibition (fraction of control) [14] -0.28 | inhibition [15] 6% | differentiation response [16] 15.9%

Cc1ccccc1N1C(N)=NC(N)=NC1(C)C
63%: double positive events [6]
inactive: percent of DMSO control GFP [1] 102% | GFP response vs DMSO [2] 103% | percent response of DMSO control [3] 108% | GFP response vs DMSO [4] 94.8% | GFP response, % of DMSO [5] 104% | vesicle binding response [6] 135% | inhibition [7] -9.13% | superoxide response (% of plate) [8] 96.3% | aptamer binding inhibition [9] 0% | response [10] 7.98% | inhibition [11] -7.13% | response [12] 1.38% | binding (% of control) [13] 104% | efflux inhibition (fraction of control) [14] -0.28 | inhibition [15] 20% | differentiation response [16] -19.2%

CCN(CC)CCNC(=O)c1ccc(N)cc1
inactive: percent of DMSO control GFP [1] 99.6% | GFP response vs DMSO [2] 106% | percent response of DMSO control [3] 91.9% | GFP response vs DMSO [4] 89.4% | GFP response, % of DMSO [5] 94.6% | vesicle binding response [6] 1180% | inhibition [7] -6.68% | superoxide response (% of plate) [8] 94.8% | aptamer binding inhibition [9] -2% | response [10] -4.02% | inhibition [11] -0.67% | response [12] 0.99% | binding (% of control) [13] 94.2% | efflux inhibition (fraction of control) [14] -0.14 | inhibition [15] 21% | differentiation response [16] 6.11%
63.2%: double positive events [6]
